About 250 (13%) of roughly 1,900 compounds were called active. About 4% were inconclusive and are not listed.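 Rule for the calls: active = fitted curve reaches 40% rescue activity at or below the top valid dose, in every test run; inconclusive = test runs disagree, some active and some inactive; inactive = every run misses the threshold or moves the wrong way.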 A selection follows. Measured potencies and affinities stand elsewhere.
Test: rescue of simvastatin-induced ATP loss – cell-based, C2C12 myotubes, ATP luminescence, cherry pick, dose response (AID 624405);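 note: myotubes are challenged with simvastatin at 10 µM to lower ATP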
Settings: 48 h, scaled: DMSO wells 0, geranylgeraniol wells 100; series mostly up to 19.5 µM

| SMILES | outcome |
| --- | --- |
| C[C@@H]1CN([C@@H](C)CO)C(=O)c2cc(C3=CCCCC3)cnc2O[C@@H]1CN(C)C(=O)C1CCOCC1 | inactive |
| O=C(COC(=O)CNC(=O)c1ccc(Br)o1)Nc1ccc2c(c1)OCCO2 | inactive |
| COc1ccc(C(=O)N2CCc3cc(OC)c(OC)cc3C2)cc1OC | inactive |
| COc1ccc(C(=O)N2CCN(C(=O)c3cc(OC)c(OC)c(OC)c3)CC2)cc1 | inactive |
| N#Cc1cc2c(nc1SCC(=O)N1CCCCC1)CCCCC2 | inactive |
| CC(C)(C)C(=O)Nc1ccccc1N1CCN(C(=O)c2ccc(Cl)cc2)CC1 | inactive |
| C[C@@H]1CN([C@H](C)CO)C(=O)Cc2cc(NC(=O)Nc3ccc(F)cc3)ccc2O[C@H]1CN(C)Cc1ccc(Cl)c(Cl)c1 | inactive |
| C[C@H](CO)N1C[C@H](C)[C@@H](CN(C)Cc2ccc(Cl)c(Cl)c2)Oc2ccc(NC(=O)NC3CCCCC3)cc2CC1=O | inactive |
| C[C@@H]1CN([C@@H](C)CO)C(=O)Cc2cc(NC(=O)C3CCCCC3)ccc2O[C@H]1CN(C)Cc1ccc(-c2ccccc2)cc1 | inactive |
| C[C@@H]1CN([C@H](C)CO)C(=O)Cc2cc(NC(=O)Cc3cn(C)c4ccccc34)ccc2O[C@@H]1CN(C)Cc1ccc(Cl)c(Cl)c1 | inactive |
| C[C@H]1CN([C@@H](C)CO)C(=O)Cc2cc(NC(=O)Cc3cn(C)c4ccccc34)ccc2O[C@@H]1CN(C)Cc1ccc(Cl)c(Cl)c1 | inactive |
| C[C@H](CO)N1C[C@H](C)[C@@H](CN(C)Cc2ccc(Cl)c(Cl)c2)Oc2ccc(NC(=O)c3ccncc3)cc2CC1=O | inactive |
| C[C@@H]1CN([C@@H](C)CO)C(=O)c2cc(NC(=O)C3CCCCC3)ccc2O[C@@H]1CN(C)Cc1ccc(Cl)c(Cl)c1 | inactive |
| C[C@@H]1CN([C@H](C)CO)C(=O)c2cc(NC(=O)C3CCCCC3)ccc2O[C@H]1CN(C)Cc1ccc(Cl)c(Cl)c1 | inactive |
| COc1ccc(S(=O)(=O)Nc2ccc3c(c2)C(=O)N([C@@H](C)CO)C[C@H](C)[C@@H](CN(C)S(=O)(=O)c2ccc(F)cc2)OCCCC[C@@H](C)O3)cc1 | inactive |
| C[C@@H]1CCCCO[C@H](CN(C)C(=O)Nc2cccc3ccccc23)[C@H](C)CN([C@@H](C)CO)C(=O)c2cc(NC(=O)Nc3ccc4c(c3)OCO4)ccc2O1 | inactive |
| COc1cccc(S(=O)(=O)N(C)C[C@@H]2Oc3ncc(C#CCC(C)C)cc3C(=O)N([C@@H](C)CO)C[C@H]2C)c1 | inactive |
| CC(=O)Nc1cc(-c2nn(C)c(=O)c3ccccc23)ccc1N1CCOCC1 | inactive |
| C[C@@H]1CCCCO[C@H](CN(C)C(=O)C2CCCCC2)[C@H](C)CN([C@H](C)CO)C(=O)c2cc(NS(=O)(=O)c3ccccc3)ccc2O1 | inactive |
| COc1ccc(CC(=O)Nc2ccc(-c3cn4ccccc4n3)cc2)cc1 | inactive |
| C[C@@H]1CN([C@@H](C)CO)C(=O)Cc2cc(NC(=O)C3CC3)ccc2O[C@H]1CN(C)Cc1ccc(Oc2ccccc2)cc1 | inactive |
| C[C@@H]1CN([C@@H](C)CO)C(=O)Cc2cc(NC(=O)C3CCCCC3)ccc2O[C@H]1CN(C)Cc1ccc(Oc2ccccc2)cc1 | inactive |
| CCCCNc1ncnc2c1cnn2Cc1ccc(Cl)cc1 | inactive |
| O=C(CCn1c(SCC(=O)NCc2ccco2)nc2ccccc2c1=O)NCCc1ccccc1 | inactive |
| COCCCn1c(SCC(=O)NCc2ccco2)nc2sc3c(c2c1=O)CCC3 | inactive |

| SMILES | outcome |
| --- | --- |
| COc1ccc(OCC(=O)Nc2nnc(S(=O)(=O)N3CCCCCC3)s2)cc1 | inactive |
| Cc1cnc(C(=O)Nc2nccs2)cn1 | inactive |
| CCN(CC)S(=O)(=O)c1cccc(-c2nnc(SCC(=O)NCCC3=CCCCC3)n2N)c1 | inactive |
| CCN(C(C)=O)c1cccc2ccccc12 | inactive |
| CC1CCN(S(=O)(=O)c2ccc(NC(=O)c3ccco3)cc2)CC1 | inactive |
| CCC(C)NS(=O)(=O)c1ccc(NC(=O)C2CCN(C(=O)c3ccco3)CC2)cc1 (stereo not given) | inactive |
| CCC1CCCCN1S(=O)(=O)c1ccc(NC(=O)C2CCN(C(=O)c3ccco3)CC2)cc1 (stereo not given) | inactive |
| CC1CCCN(S(=O)(=O)c2ccc(NC(=O)C3CCN(C(=O)c4ccco4)CC3)cc2)C1 (stereo not given) | inactive |
| C[C@@H]1CCCCO[C@@H](CN(C)C(=O)Nc2cccc3ccccc23)[C@H](C)CN([C@H](C)CO)C(=O)c2cc(NC(=O)c3ccncc3)ccc2O1 | inactive |
| C[C@H]1CN([C@@H](C)CO)S(=O)(=O)c2ccc(-c3ccc(C(=O)N(C)C)cc3)cc2O[C@@H]1CN(C)C(=O)Cc1ccccn1 | inactive |
| CCOc1ncnc2c1[nH]c1ccccc12 | inactive |
| COc1ccc(CN(C)C[C@@H]2Oc3ccc(NC(=O)CCC(F)(F)F)cc3CC(=O)N([C@H](C)CO)C[C@H]2C)cc1 | inactive |
| COc1ccc(S(=O)(=O)Nc2ccc3c(c2)C(=O)N([C@H](C)CO)C[C@H](C)[C@@H](CN(C)S(=O)(=O)c2ccc(F)cc2)OCCCC[C@@H](C)O3)cc1 | inactive |
| O=C(O)CCC(=O)OCC1CCCCC1 | inactive |
| CC(C)NC(=O)Cn1c(=O)n(CC(=O)N2CCCCC2)c(=O)c2sccc21 | inactive |
| C[C@H]1CN([C@@H](C)CO)C(=O)c2cc(C#CC3CC3)cnc2O[C@@H]1CN(C)S(C)(=O)=O | inactive |
| C[C@@H]1CN([C@H](C)CO)C(=O)c2cc(NS(C)(=O)=O)ccc2O[C@@H](C)CCCCO[C@@H]1CN(C)S(=O)(=O)c1ccc(Cl)cc1 | inactive |
| O=c1c2c([nH]c3ccc(Br)cc13)CCCC2 | inactive |
| O=C(CCn1cccc1)NC1CCCc2ccccc21 (stereo not given) | inactive |
| Cc1ccc(CN(C(=O)c2ccco2)C(C(=O)NC2CCCC2)c2ccc(N3CCOCC3)cc2)cc1 (stereo not given) | inactive |
| COc1ccc(NC(=O)Nc2ccc3c(c2)C(=O)N([C@H](C)CO)C[C@H](C)[C@@H](CN(C)Cc2ccc(C(F)(F)F)cc2)OCCCC[C@H](C)O3)cc1 | inactive |
| Cc1ccc(S(=O)(=O)N(C)C[C@@H]2Oc3c(NC(=O)Nc4ccccc4)cccc3C(=O)N([C@H](C)CO)C[C@H]2C)cc1 | inactive |
| C[C@@H]1CN([C@H](C)CO)C(=O)c2cccc(NC(=O)Nc3ccccc3)c2O[C@@H]1CN(C)S(=O)(=O)c1ccccc1 | inactive |
| Cc1ccc(S(=O)(=O)N(C)C[C@@H]2Oc3c(NC(=O)Nc4ccccc4)cccc3C(=O)N([C@@H](C)CO)C[C@@H]2C)cc1 | inactive |
| Cc1ccc(S(=O)(=O)N(C)C[C@@H]2Oc3c(NC(=O)Nc4ccccc4)cccc3C(=O)N([C@H](C)CO)C[C@@H]2C)cc1 | inactive |

From PubChem BioAssay AID624405 (Broad Institute, 2012)
